Experimental data from PubChem BioAssay AID504577 (NMMLSC, 2011).
Screen size: about 350,000 compounds; about 1,300 (0.37%) were called active. The list comes from a sample in which actives are over-represented; it also holds similar structures and randomly drawn compounds. Unmarked numbers belong to inactive results. No stated cut-off is given here; in the data, active means response mostly above about 7.3% (no sharp cut-off); inactive means mostly below about 5.4%.

test: yeast vacuolar ATPase proton transport modulators – pHLuorin cytosolic pH fluorescence, primary screen (AID 504577); further: actives read high; conditions: S. cerevisiae, at 10 µM, hits give high values

| SMILES | response |
| --- | --- |
| Cc1ccc(-n2c(C)cc(/C=C3\C(=O)NC(=O)N(C)C3=O)c2C)cc1C | -0.72% |
| CCOC(=O)C(O)(c1ccc(N=Cc2ccccc2O)c(C)c1)C(F)(F)F (stereo not given) | -2.77% |
| COc1ccc(N2C(=O)/C(=C/c3ccco3)C(=O)NC2=S)cc1 | 8.65% |
| CNC(=O)N(C)c1nnc(C(C)(C)C)s1 | 2.46% |
| N=c1ccccn1Cc1ccccc1 | -1.95% |
| CN1CCC[C@@H]1CCO[C@](C)(c1ccccc1)c1ccc(Cl)cc1 | -5.35% |
| CCCC(C)n1[nH]c(=O)c2c1NC(=O)CSC2c1ccc(OC)c(OC)c1 (stereo not given) | 1.43% |
| O=C1NC(=O)N(c2ccccc2)C(=O)/C1=C/c1ccc([N+](=O)[O-])s1 | 102% (active) |
| COc1cccc(N2C(=O)NC(=O)/C(=C\c3ccc([N+](=O)[O-])s3)C2=O)c1 | 125% (active) |
| Cc1nc2nc(C)c(CCC(=O)N3CCC4(CC3)OCCO4)c(C)n2n1 | -4.03% |
| Cc1ccccc1N1C(=O)NC(=O)/C(=C\c2cc(C)n(C)c2C)C1=O | 13.8% (active) |
| O=C(COC(=O)Cc1ccccc1)Nc1ccc(F)cc1 | -1.24% |
| CCN(CC)C(=O)c1ccc(NC(=O)c2sccc2-c2ccccc2)cc1 | -3.45% |
| COc1ccc(Br)cc1CNCCc1cccc(Cl)c1 | 1.48% |
| CC(=O)Nc1ccc(C(=O)C(Cc2ccccc2)N(C)C)cc1 (stereo not given) | 8.72% (active) |
| O=C1NC(=O)N(c2ccc(F)cc2)C(=O)/C1=C/c1ccc2c(c1)CCCN2Cc1ccccc1 | 1.07% |
| CC12CCC(O)CC1CCC1C2CCC2(C)C(C(=O)CC(O)C(F)(F)F)CCC12 (stereo not given) | 5.09% |
| O=c1[nH]c(CN2CC=C(c3ccccc3)CC2)nc2scc(-c3cccs3)c12 | -2.27% |
| Cc1c(C(=O)O)cccc1-n1c(C)cc(/C=C2\C(=O)NC(=O)N(c3ccc4c(c3)OCO4)C2=O)c1C | -0.49% |
| CC(=O)N(C1=NCCCS1)c1ccccc1F | 0.19% |
